This is an account of results in the supplement of paper PMC11732987, “Enantioselective OTUD7B fragment discovery through chemoproteomics screening and high-throughput optimisation” (Communications Chemistry, 2025).

Common to all, as to experiment: log2 ratio of Biotin-Ahx-Ub-VS probe labelling (fragment/DMSO); higher = less target engagement (more negative = stronger competition), active = hit call of the paper (q ≤ 0.05, log2 ratio ≤ -1)
Common to all, as to conditions: compound concentration: 200 uM; treatment time: 3 h

In one experiment the target is T1, OTUD6B (UniProt Q8N6M0).
T1 sequence (whole entry): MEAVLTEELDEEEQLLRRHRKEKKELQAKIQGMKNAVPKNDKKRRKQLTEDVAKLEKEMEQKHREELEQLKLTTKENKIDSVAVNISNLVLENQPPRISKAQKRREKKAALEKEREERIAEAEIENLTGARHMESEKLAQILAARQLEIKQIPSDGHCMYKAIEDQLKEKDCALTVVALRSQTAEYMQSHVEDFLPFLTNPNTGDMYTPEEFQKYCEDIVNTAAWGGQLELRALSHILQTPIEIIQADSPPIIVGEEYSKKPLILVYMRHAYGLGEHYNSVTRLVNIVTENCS
In outline: (§1)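 Triplicate samples of HEK293T lysate, 495 µg each, received fragment at 200 µM or vehicle for 3 h, followed by Biotin-Ahx-Ub-VS (0.5 µM final) for 1 h. After NeutrAvidin enrichment of labelled DUBs and LysC/trypsin digestion, peptides were run by diaPASEF LC-MS/MS. The values are average log2 fragment/vehicle ratios from global-median-normalised Spectronaut label-free quantities, tested by unpaired t-test on proteins having ≥2 unique peptides.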

In the next experiment the target is T2, OTUD7B (UniProt Q6GQQ9).
T2 sequence (whole entry): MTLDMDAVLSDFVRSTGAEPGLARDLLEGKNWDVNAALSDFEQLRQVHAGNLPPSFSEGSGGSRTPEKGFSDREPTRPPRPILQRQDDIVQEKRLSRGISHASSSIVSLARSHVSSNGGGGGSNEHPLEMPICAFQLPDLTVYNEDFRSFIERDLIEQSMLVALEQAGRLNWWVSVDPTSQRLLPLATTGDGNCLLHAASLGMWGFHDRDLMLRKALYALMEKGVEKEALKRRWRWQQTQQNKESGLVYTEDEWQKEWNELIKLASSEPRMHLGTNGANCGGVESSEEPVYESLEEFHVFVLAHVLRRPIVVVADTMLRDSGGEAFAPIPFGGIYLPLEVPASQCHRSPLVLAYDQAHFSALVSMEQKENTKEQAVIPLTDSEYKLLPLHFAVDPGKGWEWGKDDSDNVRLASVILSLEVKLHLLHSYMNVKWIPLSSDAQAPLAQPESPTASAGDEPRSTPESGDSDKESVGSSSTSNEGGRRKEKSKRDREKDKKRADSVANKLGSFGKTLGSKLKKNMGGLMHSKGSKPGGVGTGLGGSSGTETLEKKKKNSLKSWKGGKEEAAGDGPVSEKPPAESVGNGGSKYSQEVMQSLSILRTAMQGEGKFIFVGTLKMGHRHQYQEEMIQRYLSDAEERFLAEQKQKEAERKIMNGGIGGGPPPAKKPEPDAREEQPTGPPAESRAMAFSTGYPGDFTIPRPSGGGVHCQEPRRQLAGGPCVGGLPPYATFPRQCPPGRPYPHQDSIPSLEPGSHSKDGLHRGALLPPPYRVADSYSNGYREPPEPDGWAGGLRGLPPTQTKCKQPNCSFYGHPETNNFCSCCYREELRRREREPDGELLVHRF
In outline: as §1

A further experiment concerns the target PRPF8 (UniProt Q6P2Q9). In outline:
as §1

Another experiment has as its target T3, PSMD7 (UniProt P51665).
T3 sequence (whole entry): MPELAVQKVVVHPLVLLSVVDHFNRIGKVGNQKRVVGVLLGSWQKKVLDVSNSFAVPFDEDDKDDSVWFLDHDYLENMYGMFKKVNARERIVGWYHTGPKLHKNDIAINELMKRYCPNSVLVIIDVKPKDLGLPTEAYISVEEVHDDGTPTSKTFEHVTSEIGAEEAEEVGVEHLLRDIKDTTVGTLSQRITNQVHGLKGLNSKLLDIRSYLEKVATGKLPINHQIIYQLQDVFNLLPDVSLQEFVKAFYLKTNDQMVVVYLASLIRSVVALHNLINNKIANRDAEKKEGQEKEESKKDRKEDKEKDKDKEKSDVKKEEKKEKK
In outline:
as §1

The next experiment addresses UCHL1 (UniProt P09936). The method, boiled down: as §1
In the next experiment the target is T4, UCHL3 (UniProt P15374).
T4 sequence (whole entry): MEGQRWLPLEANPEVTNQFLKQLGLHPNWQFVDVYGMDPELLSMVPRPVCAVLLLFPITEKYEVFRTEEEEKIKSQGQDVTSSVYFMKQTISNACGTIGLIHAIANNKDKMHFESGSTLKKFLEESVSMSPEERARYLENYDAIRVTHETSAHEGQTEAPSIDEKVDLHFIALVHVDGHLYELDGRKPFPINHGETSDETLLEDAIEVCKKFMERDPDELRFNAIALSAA
In outline:
as §1

The target of another experiment is T5, UCHL5 (UniProt Q9Y5K5).
T5 sequence (whole entry): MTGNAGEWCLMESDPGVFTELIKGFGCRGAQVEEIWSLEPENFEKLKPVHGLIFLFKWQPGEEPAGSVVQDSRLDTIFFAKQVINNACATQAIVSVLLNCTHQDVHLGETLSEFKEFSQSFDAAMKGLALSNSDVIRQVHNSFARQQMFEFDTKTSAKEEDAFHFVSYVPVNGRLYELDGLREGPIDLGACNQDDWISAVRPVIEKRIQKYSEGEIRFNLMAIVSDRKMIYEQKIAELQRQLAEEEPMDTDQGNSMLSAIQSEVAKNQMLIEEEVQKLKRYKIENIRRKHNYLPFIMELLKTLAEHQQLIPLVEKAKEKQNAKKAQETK
The method, boiled down:
as §1

A further experiment deals with USP10 (UniProt Q14694). In outline:
as §1

In the next experiment the target is T6, USP15 (UniProt Q9Y4E8).
T6 sequence (whole entry): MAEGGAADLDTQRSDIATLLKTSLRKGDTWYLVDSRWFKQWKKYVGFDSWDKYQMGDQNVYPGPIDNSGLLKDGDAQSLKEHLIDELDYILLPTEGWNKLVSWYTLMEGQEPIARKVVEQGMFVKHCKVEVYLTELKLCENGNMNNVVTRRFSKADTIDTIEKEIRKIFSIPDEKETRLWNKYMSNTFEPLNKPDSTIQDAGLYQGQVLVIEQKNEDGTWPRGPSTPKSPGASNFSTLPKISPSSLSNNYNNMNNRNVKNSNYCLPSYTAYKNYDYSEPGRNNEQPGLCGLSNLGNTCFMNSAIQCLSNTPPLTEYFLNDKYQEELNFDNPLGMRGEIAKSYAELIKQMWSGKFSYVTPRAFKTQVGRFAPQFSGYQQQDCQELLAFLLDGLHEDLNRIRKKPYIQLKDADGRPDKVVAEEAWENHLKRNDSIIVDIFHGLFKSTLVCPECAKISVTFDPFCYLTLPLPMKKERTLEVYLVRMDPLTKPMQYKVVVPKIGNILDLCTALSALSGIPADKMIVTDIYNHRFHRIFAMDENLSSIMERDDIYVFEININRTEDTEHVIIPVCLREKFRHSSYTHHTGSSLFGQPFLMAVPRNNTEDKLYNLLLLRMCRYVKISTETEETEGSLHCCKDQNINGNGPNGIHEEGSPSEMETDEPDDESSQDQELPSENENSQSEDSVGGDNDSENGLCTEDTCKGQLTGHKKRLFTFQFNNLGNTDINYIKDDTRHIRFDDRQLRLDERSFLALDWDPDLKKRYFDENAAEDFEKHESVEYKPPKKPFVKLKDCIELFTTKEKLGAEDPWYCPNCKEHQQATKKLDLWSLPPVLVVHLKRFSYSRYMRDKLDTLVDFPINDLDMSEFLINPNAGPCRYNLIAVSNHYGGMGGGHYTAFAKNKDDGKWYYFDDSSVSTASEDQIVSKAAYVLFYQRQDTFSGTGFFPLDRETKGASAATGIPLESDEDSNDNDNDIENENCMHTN
In outline: as §1

A further experiment deals with USP16 (UniProt Q9Y5T5). In outline: as §1
Sequence of USP16 (Q9Y5T5 whole entry, looked up): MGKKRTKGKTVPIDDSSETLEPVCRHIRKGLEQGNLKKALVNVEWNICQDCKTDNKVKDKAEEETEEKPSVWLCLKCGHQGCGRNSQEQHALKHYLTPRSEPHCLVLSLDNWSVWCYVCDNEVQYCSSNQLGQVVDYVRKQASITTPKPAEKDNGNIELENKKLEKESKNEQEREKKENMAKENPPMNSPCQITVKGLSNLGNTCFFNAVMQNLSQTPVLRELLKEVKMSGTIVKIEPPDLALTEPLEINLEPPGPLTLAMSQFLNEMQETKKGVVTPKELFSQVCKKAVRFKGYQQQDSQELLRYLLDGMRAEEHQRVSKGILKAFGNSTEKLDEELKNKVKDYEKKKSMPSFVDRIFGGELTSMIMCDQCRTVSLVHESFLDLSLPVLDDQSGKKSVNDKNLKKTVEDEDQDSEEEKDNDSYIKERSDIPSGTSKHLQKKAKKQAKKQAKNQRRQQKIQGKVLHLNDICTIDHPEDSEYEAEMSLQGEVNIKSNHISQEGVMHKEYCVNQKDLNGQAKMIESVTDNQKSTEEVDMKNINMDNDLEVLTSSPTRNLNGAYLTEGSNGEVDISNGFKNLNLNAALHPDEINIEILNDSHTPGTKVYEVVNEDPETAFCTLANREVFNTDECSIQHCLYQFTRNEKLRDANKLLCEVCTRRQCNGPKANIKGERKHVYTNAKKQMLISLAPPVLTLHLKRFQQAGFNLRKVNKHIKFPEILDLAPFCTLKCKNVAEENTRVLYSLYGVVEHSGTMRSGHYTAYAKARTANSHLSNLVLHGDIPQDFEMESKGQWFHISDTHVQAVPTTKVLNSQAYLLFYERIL

SMILES strings stand for the structures. Values without a mark were called inactive.

Sequence of UCHL1 (P09936 whole entry, looked up): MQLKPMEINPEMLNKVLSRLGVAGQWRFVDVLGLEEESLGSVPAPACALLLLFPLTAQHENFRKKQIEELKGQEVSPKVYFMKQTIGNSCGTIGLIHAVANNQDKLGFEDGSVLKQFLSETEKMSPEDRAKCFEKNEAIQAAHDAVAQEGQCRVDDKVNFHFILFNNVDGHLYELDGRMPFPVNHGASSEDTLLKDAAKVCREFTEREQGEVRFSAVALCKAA
Sequence of USP10 (Q14694 whole entry): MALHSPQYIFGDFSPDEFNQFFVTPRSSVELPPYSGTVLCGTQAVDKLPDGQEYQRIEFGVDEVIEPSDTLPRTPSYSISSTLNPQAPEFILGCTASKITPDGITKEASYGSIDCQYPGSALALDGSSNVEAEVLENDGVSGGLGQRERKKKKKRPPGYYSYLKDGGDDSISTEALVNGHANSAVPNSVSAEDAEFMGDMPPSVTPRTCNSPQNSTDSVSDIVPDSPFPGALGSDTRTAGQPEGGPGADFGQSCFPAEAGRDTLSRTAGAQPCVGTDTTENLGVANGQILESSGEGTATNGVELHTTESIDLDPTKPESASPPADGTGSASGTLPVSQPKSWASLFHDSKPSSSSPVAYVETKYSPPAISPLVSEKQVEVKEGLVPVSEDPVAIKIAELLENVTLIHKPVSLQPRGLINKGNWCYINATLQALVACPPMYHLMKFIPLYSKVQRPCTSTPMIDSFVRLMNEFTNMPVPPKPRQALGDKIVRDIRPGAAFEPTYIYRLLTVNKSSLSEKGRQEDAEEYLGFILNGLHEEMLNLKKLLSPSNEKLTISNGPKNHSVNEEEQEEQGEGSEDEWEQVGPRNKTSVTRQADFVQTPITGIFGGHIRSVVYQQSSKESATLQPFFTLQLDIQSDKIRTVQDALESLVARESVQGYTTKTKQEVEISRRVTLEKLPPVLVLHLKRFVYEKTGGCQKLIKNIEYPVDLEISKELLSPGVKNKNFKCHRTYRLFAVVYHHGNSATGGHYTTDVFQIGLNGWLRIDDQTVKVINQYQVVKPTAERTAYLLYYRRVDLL

Turning to `O=C(CCl)Nc1ccc(N2CCCC2=O)cc1`, the “log2 ratio of Biotin-Ahx-Ub-VS probe labelling” value (shortened to “log2 ratio”) is 0.116 with OTUD6B; -0.359 with OTUD7B; 0.162 with PRPF8; -0.145 in the experiment with PSMD7; -1.1 (active) in the experiment with UCHL1; 0.206 with UCHL3. The “log2 ratio” value is -0.098 with UCHL5, -0.0139 with USP10, 0.104 with USP15 and 0.0122 with USP16.
With `O=C(CCl)Nc1nc(-c2cccs2)cs1`, the “log2 ratio” value is -0.434 with OTUD6B; -0.695 with OTUD7B; 0.14 with PRPF8; -0.0595 with PSMD7; -1.45 (active) in the experiment with UCHL1; 0.426 with UCHL3. The “log2 ratio” value is -2.61 (active) in the experiment with UCHL5, -0.0951 with USP10, -0.354 with USP15 and -0.00927 with USP16.
`O=C(CCl)NC1CCCCNC1=O` (stereo not given): the “log2 ratio” value with OTUD6B was -0.522; with OTUD7B, -0.212; in the experiment with PRPF8 it was -0.0633; with PSMD7, -0.0971; with UCHL1, -1.46 (active); with UCHL3 it was 0.241. For the same compound, the “log2 ratio” value in the experiment with UCHL5 is -0.137; in the experiment with USP10, -0.269; with USP15 it was -0.252; with USP16, -0.792.
In the case of `O=C(CCl)N1CCCC2CCCCC21` (stereo not given), the “log2 ratio” value with OTUD6B was 0.111; in the experiment with OTUD7B it was -0.246; in the experiment with PRPF8 it was 0.0617; in the experiment with PSMD7, -0.09; with UCHL1, -1.06 (active); in the experiment with UCHL3 it was 0.0783. The “log2 ratio” value with UCHL5 was -0.193; in the experiment with USP10, -0.167; with USP15, -0.1; with USP16, -0.257.
On to `Cc1cccc(N2CCC(NC(=O)CCl)C2=O)c1` (stereo not given), for which the “log2 ratio” value with OTUD6B was -0.339; with OTUD7B, -1.61 (active); with PRPF8, -0.232; with PSMD7 it was -0.248; with UCHL1, -1.87 (active); with UCHL3, 0.0361. Besides, the “log2 ratio” value in the experiment with UCHL5 is -0.503; in the experiment with USP10, -0.133; with USP15, -0.299; with USP16, -0.021.
Regarding `O=C(CCl)Nc1ccc(F)cc1Cl`, the “log2 ratio” value with OTUD6B was -0.388; with OTUD7B it was -0.667; with PRPF8, 0.079; with PSMD7, -0.115; in the experiment with UCHL1, -1.44; in the experiment with UCHL3 it was -0.112. Moreover, the “log2 ratio” value was -0.49 with UCHL5, -0.129 in the experiment with USP10, 0.0309 in the experiment with USP15 and -0.265 in the experiment with USP16.
Regarding `O=C(CCl)NCCc1ccc2c(c1)OCCO2`, the “log2 ratio” value with OTUD6B was -0.218; in the experiment with OTUD7B, -0.434; in the experiment with PRPF8, 0.0207; in the experiment with PSMD7, -0.153; with UCHL1, -1.2 (active); in the experiment with UCHL3 it was -0.0656. Further, the “log2 ratio” value in the experiment with UCHL5 is -0.156; with USP10 it was -0.3; in the experiment with USP15 it was -0.184; with USP16, 0.248.
